The results in this text go back to ChEMBL document CHEMBL1961873, “Compounds: GSK PKIS; Assays: Nanosyn kinase panel” (2012).

For assay [1], the target named is Serine/threonine-protein kinase MRCK alpha (Homo sapiens) (UniProt Q5VT25). The following applies: at 0.1 µM.
Assay [2] has the same target. The following applies: at 1 µM.
Assay [3] addresses Serine/threonine-protein kinase MRCK beta (Homo sapiens) (UniProt Q9Y5S2). The note with it: at 0.1 µM.
For assay [4] the target is unchanged. The following applies: at 1 µM.
The target of assay [5] is Ribosomal protein S6 kinase alpha-5 (Homo sapiens) (UniProt O75582). The following applies: at 0.1 µM.
For assay [6] the target is unchanged. The note with it: at 1 µM.
Assay [7] has as its target Ribosomal protein S6 kinase alpha-4 (Homo sapiens) (UniProt O75676). The note with it: at 0.1 µM.
The target is the same in assay [8]. The note with it: at 1 µM.
Assay [9] concerns the target Ribosomal protein S6 kinase beta-1 (Homo sapiens) (UniProt P23443). The following applies: at 0.1 µM.
For assay [10] the target is unchanged. The note with it: at 1 µM.
Assay [11] concerns the target T1, 3-phosphoinositide-dependent protein kinase 1 (Homo sapiens) (UniProt O15530).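 Note: values are mean inhibition of PDK1.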
T1 sequence (whole entry): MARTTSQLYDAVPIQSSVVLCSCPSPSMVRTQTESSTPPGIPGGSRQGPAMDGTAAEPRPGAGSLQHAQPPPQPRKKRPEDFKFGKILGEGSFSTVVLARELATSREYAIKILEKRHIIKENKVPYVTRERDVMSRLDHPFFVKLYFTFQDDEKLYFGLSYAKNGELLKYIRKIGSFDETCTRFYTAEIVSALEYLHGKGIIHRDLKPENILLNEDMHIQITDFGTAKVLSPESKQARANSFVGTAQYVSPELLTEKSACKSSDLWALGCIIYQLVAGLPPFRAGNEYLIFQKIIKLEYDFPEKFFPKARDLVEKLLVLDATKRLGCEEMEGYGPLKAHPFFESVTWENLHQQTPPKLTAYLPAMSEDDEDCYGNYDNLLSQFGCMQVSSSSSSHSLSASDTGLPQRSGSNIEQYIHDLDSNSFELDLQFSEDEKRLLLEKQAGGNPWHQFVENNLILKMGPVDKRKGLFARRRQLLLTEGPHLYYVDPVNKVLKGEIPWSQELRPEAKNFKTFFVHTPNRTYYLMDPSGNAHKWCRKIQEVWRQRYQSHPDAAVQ
The note with it: at 0.1 µM.

Assay [12] addresses cAMP-dependent protein kinase catalytic subunit alpha (Homo sapiens) (UniProt P17612). The note with it: at 0.1 µM.
Assay [13] has the same target. The note with it: at 1 µM.
In assay [14] the target is Protein kinase C alpha type (Homo sapiens) (UniProt P17252). The note with it: at 0.1 µM.
Assay [15] shares this target. The note with it: at 1 µM.
For assay [16], the target named is Protein kinase C beta type (Homo sapiens) (UniProt P05771). The note with it: at 0.1 µM.
For assay [17] the target is unchanged. The following applies: at 1 µM.
Assay [18] has as its target Protein kinase C eta type (Homo sapiens) (UniProt P24723). The following applies: at 0.1 µM.
Assay [19] has the same target. The following applies: at 1 µM.
In assay [20] the target is Protein kinase C gamma type (Homo sapiens) (UniProt P05129). The note with it: at 0.1 µM.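 Note: values are mean percent inhibition of PKC gamma.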

Ribosomal protein S6 kinase beta-1 (Homo sapiens), sequence (P23443 whole entry, looked up): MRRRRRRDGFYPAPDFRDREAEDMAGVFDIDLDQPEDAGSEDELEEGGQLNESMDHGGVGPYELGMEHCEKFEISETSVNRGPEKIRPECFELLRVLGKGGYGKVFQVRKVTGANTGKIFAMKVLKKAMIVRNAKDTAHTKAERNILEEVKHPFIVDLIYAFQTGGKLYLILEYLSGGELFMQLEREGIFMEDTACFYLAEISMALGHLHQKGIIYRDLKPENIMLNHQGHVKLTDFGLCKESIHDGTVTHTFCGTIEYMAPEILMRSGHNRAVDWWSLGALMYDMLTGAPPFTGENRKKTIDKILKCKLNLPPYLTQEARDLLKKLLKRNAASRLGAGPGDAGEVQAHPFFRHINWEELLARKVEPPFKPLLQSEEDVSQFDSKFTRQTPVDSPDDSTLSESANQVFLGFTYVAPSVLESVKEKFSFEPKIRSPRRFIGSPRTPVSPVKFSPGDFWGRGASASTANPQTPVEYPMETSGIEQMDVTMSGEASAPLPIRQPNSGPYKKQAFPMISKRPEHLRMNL
Ribosomal protein S6 kinase alpha-5 (Homo sapiens), sequence (O75582 whole entry, looked up): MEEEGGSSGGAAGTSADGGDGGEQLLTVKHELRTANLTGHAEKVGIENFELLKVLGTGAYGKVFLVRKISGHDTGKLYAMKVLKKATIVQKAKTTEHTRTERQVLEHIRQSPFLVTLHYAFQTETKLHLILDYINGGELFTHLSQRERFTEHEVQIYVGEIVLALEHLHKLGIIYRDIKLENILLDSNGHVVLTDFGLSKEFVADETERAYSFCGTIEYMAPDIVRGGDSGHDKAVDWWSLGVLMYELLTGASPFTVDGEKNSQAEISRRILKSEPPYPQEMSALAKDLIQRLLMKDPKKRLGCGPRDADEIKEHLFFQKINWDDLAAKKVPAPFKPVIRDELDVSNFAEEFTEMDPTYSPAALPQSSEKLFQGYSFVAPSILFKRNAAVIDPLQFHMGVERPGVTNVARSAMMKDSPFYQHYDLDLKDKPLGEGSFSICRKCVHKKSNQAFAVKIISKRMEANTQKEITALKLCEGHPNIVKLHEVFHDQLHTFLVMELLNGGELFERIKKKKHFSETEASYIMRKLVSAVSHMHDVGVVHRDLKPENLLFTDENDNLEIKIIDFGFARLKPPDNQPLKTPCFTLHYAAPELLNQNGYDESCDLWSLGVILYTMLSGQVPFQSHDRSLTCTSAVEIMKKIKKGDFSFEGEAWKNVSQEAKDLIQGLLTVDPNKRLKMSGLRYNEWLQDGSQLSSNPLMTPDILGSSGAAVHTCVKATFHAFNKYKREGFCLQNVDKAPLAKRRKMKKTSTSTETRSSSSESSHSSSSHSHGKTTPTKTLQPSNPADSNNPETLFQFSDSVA
Protein kinase C beta type (Homo sapiens), sequence (P05771 2-671 limits assumed): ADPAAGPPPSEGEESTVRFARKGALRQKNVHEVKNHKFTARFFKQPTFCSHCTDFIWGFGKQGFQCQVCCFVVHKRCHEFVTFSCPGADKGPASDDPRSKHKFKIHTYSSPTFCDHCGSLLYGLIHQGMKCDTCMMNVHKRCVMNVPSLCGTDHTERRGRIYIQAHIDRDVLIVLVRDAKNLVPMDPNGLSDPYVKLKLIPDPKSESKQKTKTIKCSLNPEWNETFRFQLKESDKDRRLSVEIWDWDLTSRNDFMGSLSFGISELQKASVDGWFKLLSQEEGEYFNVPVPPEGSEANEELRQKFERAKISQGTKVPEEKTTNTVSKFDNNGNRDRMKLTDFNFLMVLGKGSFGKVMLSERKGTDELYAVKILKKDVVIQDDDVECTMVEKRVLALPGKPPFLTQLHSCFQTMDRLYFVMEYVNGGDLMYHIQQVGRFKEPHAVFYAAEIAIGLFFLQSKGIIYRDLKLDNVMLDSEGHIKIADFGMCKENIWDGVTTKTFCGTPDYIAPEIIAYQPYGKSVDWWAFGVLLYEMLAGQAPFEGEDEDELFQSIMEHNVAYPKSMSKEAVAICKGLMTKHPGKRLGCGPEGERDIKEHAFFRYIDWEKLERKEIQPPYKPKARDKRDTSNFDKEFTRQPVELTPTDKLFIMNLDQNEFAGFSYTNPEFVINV
Ribosomal protein S6 kinase alpha-4 (Homo sapiens), sequence (O75676 whole entry, looked up): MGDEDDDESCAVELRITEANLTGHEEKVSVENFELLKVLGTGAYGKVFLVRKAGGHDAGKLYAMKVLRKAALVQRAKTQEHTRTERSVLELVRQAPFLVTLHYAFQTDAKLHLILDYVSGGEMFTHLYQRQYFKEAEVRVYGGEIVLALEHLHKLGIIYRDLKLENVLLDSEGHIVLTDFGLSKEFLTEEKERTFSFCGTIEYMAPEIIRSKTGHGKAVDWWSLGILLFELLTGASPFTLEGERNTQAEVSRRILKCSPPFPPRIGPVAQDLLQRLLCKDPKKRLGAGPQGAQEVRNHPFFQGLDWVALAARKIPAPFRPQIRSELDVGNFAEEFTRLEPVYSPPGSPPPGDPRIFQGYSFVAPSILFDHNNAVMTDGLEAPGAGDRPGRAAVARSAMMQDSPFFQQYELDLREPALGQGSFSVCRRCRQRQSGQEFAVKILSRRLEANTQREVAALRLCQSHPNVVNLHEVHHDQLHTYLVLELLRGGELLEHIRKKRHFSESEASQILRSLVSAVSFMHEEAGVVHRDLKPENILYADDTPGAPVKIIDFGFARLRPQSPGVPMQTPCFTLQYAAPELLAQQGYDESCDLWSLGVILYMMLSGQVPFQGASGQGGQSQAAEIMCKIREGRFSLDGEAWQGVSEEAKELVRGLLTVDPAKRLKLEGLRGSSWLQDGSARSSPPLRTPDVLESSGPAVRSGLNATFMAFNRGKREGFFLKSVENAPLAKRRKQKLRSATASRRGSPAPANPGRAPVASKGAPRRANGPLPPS
Serine/threonine-protein kinase MRCK alpha (Homo sapiens), sequence (Q5VT25 whole entry): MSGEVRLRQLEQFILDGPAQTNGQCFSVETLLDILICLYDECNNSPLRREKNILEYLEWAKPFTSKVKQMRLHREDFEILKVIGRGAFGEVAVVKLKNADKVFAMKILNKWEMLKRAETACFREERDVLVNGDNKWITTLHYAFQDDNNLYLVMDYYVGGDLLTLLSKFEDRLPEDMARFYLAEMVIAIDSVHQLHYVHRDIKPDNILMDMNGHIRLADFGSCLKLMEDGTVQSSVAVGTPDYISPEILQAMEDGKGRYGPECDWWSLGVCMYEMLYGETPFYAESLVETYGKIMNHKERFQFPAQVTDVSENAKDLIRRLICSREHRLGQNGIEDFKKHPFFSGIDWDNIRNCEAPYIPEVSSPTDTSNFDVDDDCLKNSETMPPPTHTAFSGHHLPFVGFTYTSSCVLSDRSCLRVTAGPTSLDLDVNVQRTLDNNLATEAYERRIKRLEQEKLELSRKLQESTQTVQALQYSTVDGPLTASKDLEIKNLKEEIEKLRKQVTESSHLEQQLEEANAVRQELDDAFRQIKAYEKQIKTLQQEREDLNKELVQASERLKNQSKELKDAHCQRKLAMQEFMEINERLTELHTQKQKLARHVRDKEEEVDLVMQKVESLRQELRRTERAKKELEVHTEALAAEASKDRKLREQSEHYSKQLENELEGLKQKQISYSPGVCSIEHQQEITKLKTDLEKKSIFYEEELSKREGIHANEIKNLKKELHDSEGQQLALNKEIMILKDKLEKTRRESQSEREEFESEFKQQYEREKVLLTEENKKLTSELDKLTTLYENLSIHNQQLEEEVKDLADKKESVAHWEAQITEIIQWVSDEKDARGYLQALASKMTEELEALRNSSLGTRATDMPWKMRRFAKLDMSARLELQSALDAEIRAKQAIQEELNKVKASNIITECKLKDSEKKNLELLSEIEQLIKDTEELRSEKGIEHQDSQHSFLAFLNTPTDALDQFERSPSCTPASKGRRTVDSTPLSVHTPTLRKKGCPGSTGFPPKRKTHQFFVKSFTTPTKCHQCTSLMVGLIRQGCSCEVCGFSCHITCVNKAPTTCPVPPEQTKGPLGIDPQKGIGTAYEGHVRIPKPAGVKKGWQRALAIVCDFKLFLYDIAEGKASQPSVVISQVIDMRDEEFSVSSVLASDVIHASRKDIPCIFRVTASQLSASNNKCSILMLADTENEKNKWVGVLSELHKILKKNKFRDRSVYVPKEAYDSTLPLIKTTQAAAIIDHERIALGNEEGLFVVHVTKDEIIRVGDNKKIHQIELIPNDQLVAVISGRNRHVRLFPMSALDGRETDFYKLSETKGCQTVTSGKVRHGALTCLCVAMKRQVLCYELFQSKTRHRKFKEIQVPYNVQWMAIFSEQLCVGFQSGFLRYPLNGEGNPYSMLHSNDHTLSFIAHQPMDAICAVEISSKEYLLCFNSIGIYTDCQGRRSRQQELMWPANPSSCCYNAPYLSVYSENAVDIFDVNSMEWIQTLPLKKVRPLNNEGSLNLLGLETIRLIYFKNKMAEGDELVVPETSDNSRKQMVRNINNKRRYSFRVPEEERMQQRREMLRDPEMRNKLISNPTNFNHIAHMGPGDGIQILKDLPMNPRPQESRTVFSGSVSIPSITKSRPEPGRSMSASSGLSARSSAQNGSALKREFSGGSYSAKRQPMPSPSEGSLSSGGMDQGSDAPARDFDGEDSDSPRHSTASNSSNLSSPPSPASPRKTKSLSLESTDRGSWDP

The inhibition is the change of the read-out against control, counted positive when it falls. Regarding `CCN(CC)S(=O)(=O)c1ccc(OC)c(Nc2ncc(-c3ccccc3)o2)c1`, the inhibition in [1] was 1.92%; in assay [2] it was 0.2%; in [3], -0.21%; in assay [4], -0.04%; in assay [5], 3.03%; in assay [6], 6.51%. The inhibition in assay [7] came to 0.54%; in assay [8] it was 1.06%; in assay [9] it was 1.32%; in [10], 0.49%; in assay [11] it was 1.9%; in [12], 0.79%. Moreover, the inhibition amounted to 1.82% in [13]; 0.46% in assay [14]; 1.64% in [15]; 1.38% in assay [16]; 1.74% in assay [17]; 3.12% in assay [18]. Further, the inhibition is 0.58% in assay [19] and 0.29% in assay [20].

Turning to `COc1ccc(-c2cc(-c3c[nH]nc3-c3ccccn3)ccn2)cc1`, the inhibition in assay [1] was -0.6%; in assay [2], 3.02%; in assay [3], -0.39%; in assay [4], 0.6%; in assay [5], 4.28%; in assay [6] it was 4.22%. For the same molecule, the inhibition in assay [7] is 3.45%; in assay [8], 4.77%; in [9], 2.32%; in assay [10], 3.73%; in assay [11] it was 2.34%; in assay [12] it was 2.05%. The inhibition in assay [13] was 3.35%; in [14] it was 0.46%; in [15], 2.09%; in assay [16], 1.41%; in [17] it was 3.92%; in assay [18], 4.04%. Also, the inhibition amounted to 5.03% in assay [19] and 1.23% in assay [20].

Take `CCn1cc(-c2ccnc3[nH]ccc23)c(-c2cccc(NC(=O)Nc3ccc(OCc4ccccc4)cc3)c2)n1`: the inhibition in assay [1] is -4.2%; in [2] it was 4.85%; in assay [3] it was -0.78%; in assay [4], -0.56%; in assay [5], -0.53%; in assay [6], -2.01%. The inhibition was 1.02% in [7]; 0.39% in assay [8]; -0.04% in assay [9]; -0.6% in [10]; -1.57% in [11]; 4.08% in [12]. The inhibition is 5.34% in assay [13]; 1.25% in assay [14]; 2.76% in assay [15]; 0.5% in assay [16]; 1.43% in assay [17]; -2.7% in [18]. For the same molecule, the inhibition was 1.78% in assay [19] and 0.3% in assay [20].

As for `N#Cc1c(NC(=O)CN2CCOCC2)sc2c1CCCC2`, the inhibition in [1] was found to be 0.22%; in assay [2] it was 2.63%; in [3], 0.43%; in [4] it was 0.37%; in assay [5] it was 3.16%; in assay [6], 3.12%. Besides, the inhibition in assay [7] is 2.5%; in [8], 2%; in assay [9] it was 2.57%; in assay [10], 1.13%; in assay [11], 2.07%; in assay [12], 2.3%. The inhibition in [13] is 1.82%; in [14], 2.23%; in [15], 5.72%; in assay [16], 0.89%; in assay [17], 2.05%; in assay [18] it was 5.18%. Besides, the inhibition in assay [19] amounted to 3.17%; in assay [20] it was 3.77%.

In the case of `CCn1c(-c2nonc2N)nc2ccccc21`, the inhibition in assay [1] was found to be 1.63%; in [2], 10.9%; in [3] it was 1.39%; in assay [4], 10.9%; in [5] it was 23.3%; in [6], 62.5%. Moreover, the inhibition in [7] came to 7.88%; in [8], 40.4%; in assay [9], 22.1%; in assay [10] it was 70.5%; in assay [11] it was 2.81%; in assay [12] it was 3.16%. Also, the inhibition in assay [13] was determined as 18.5%; in [14], 0.44%; in assay [15] it was 5.52%; in [16], 12.7%; in assay [17], 46.5%; in assay [18], 20.8%. Further, the inhibition in [19] is 67.6%; in [20], 3.92%.

Consider `Fc1cccc(COc2ccc(Nc3ncnc4sc(-c5ccco5)cc34)cc2Cl)c1`, for which the inhibition in assay [1] is -3.73%; in assay [2], -2.22%; in assay [3], -0.66%; in assay [4] it was -0.82%; in assay [5], 8.97%; in assay [6], 7.53%. Also, the inhibition was 2.45% in [7]; 1.61% in assay [8]; 1.01% in assay [9]; 1.47% in [10]; -0.87% in [11]; 0.8% in assay [12]. Also, the inhibition in assay [13] was 1.84%; in assay [14] it was 1.33%; in assay [15] it was 1.21%; in [16], 0.29%; in assay [17], -3.68%; in assay [18], 5.34%. Besides, the inhibition in assay [19] was 4.83%; in [20], 1.52%.

For `CS(=O)(=O)CCNCc1coc(-c2ccc3ncnc(Nc4ccc(OCc5ccccc5)cc4)c3c2)c1`, the inhibition in assay [1] was 2.17%; in assay [2] it was 0.57%; in [3], 0.72%; in assay [4], 1.14%; in assay [5], 1.49%; in assay [6], 1.55%. Also, the inhibition in assay [7] is 2.52%; in [8], 3.49%; in assay [9], 0.79%; in assay [10], 3.34%; in [11], 6.29%; in assay [12], 1.59%. Besides, the inhibition in [13] is 2.39%; in [14] it was 0.46%; in [15], 1.78%; in [16] it was 0.47%; in [17], -1%; in [18] it was 4.58%. For the same molecule, the inhibition in assay [19] is 3.63%; in assay [20], -2.12%.
